Drawing on PubChem BioAssay (EPA / NIEHS), this text covers outcome and AC50 for nine molecules.

Assay [1] deals with Nucleoli Translocation, AR (gene 367) (UniProt P10275). The assay is described as follows: UPITT_HCI_U2OS_AR_TIF2_Nucleoli_Agonist: University of Pittsburgh U2OS Androgen Receptor-Transcriptional Intermediary Factor 2 (AR-TIF2) Agonism High Content Imaging Assay for Nucleoli Translocation (AID 2283998; active = hit-call score of the fitted dose curve at least 0.9, where 1 is the maximum). A digest of the protocol: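 Nucleolar translocation of AR-RFP, with TIF2-GFP coexpressed in human osteosarcoma U2OS, imaged by high-content fluorescence. Compounds tested singly at 20 uM final, confirmed in triplicate, then titrated 0.195–50 uM final; gain-of-signal relative to DMSO.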
Sequence of Nucleoli Translocation, AR (gene 367) (P10275 whole entry, looked up): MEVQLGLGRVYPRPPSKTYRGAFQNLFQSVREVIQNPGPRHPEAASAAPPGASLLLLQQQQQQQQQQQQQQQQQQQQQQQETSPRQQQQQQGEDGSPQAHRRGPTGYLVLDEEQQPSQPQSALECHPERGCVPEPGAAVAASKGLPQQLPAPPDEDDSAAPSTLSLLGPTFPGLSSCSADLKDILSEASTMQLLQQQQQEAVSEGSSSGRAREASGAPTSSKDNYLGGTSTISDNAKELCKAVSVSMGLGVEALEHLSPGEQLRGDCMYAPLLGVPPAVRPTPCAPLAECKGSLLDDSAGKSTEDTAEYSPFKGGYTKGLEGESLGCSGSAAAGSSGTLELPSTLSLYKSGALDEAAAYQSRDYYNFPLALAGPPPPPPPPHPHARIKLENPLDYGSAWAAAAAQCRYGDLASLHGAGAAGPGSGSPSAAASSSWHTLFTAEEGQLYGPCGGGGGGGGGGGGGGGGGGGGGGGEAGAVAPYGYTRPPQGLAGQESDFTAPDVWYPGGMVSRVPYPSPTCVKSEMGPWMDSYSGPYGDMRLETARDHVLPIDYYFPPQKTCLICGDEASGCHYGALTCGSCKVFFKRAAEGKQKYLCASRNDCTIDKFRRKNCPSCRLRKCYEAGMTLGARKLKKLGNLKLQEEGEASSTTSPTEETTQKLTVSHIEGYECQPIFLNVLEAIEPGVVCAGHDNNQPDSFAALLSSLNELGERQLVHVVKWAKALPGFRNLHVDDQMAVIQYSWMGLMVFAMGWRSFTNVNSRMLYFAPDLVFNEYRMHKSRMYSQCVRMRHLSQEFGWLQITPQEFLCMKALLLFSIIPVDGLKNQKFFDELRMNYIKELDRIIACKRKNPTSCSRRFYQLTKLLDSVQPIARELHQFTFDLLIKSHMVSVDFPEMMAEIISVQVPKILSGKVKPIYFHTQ

Assay [2] concerns the target Ratio of Nucleoli Translocation and Cytoplasm, AR (gene 367) (UniProt P10275). The assay is described as follows: UPITT_HCI_U2OS_AR_TIF2_Nucleoli_Cytoplasm_Ratio_Antagonist: University of Pittsburgh U2OS Androgen Receptor-Transcriptional Intermediary Factor 2 (AR-TIF2) Antagonism High Content Imaging Assay for Ratio of Nucleoli Translocation and Cytoplasm (AID 2283999; active = hit-call score of the fitted dose curve at least 0.9, where 1 is the maximum;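 note: antagonists lower the DHT-driven ratio of nucleolar to cytoplasmic red signal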). In outline: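 Compounds were added to U2OS cells carrying red-fluorescent AR and green-fluorescent TIF2, first at 20 uM, with hits confirmed in triplicate and titrated from 0.195 to 50 uM. Nucleolar versus cytoplasmic AR-RFP fluorescence was then quantified by imaging, with analysis relative to DHT.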

For assay [3] the target is unchanged. The assay is described as follows: UPITT_HCI_U2OS_AR_TIF2_Nucleoli_Cytoplasm_Ratio_Agonist: University of Pittsburgh U2OS Androgen Receptor-Transcriptional Intermediary Factor 2 (AR-TIF2) Agonism High Content Imaging Assay for Ratio of Nucleoli Translocation and Cytoplasm (AID 2284000; active = hit-call score of the fitted dose curve at least 0.9, where 1 is the maximum;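 note: hits raise the red nucleolar to cytoplasm ratio above vehicle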). In outline:
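Compounds tested at 20 uM final in primary screen (0.2% DMSO) and 0.195-50 uM final in dose-response (0.5% DMSO). Imaging of human U2OS cells bearing RFP-AR and GFP-TIF2; endpoint is nucleoli/cytoplasm red signal ratio, positive direction relative to DMSO.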

Assay [4] in a line: CCTE_Shafer_MEA_acute_spike_number: CCTE's Neural Acute Assay for Total Number of Spikes, Shafer Lab (AID 2284008).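 For AC50: curve fitted for decrease in spike count so AC50 reflects inhibitors.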 A digest of the protocol: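 Total spike count from 40 min recordings before and during compound exposure (0.03-40 uM), given as per-well percent change. Cortical cultures from rat, DIV 13 or 15, 37 C; adaptive detection threshold 8x rms noise.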
Assay [5] in a line: CCTE_Shafer_MEA_acute_firing_rate_mean: CCTE's Neural Acute Assay for Mean Firing Rate, Shafer Lab (AID 2284009).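 Note: analyzed for loss of signal so actives lower firing rate relative to DMSO.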 In outline:
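Primary rat cortical neurons on 16-electrode MEA wells were exposed on DIV 13 or 15 to compound (0.03-40 uM). Spike counts per recording time, averaged over electrodes, were compared between 40-min baseline and 40-min post-exposure recordings as percent change.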

The nature of assay [6]: CCTE_Harrill_HTTr_Viability_MCF7: CCTE's 6-hour Cell Viability Assessment for the High-Throughput Transcriptomics (HTTr) Platform, in MCF-7 cells cultured in DMEM + 10% fetal bovine serum, Harrill Lab (AID 2284010). A digest of the protocol: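 Read-out is propidium iodide gain of signal by high-content imaging, reflecting membrane integrity loss. Measurements are taken 6 h after dosing, eight concentrations per chemical, with DMSO serving as baseline for bidirectional curve fitting.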

Assay [7] in a line: CCTE_Harrill_HTTr_Apoptosis_MCF7: CCTE's 6-hour Apoptosis Assessment for the High-Throughput Transcriptomics (HTTr) Platform, in MCF-7 cells cultured in DMEM + 10% fetal bovine serum, Harrill Lab (AID 2284011). In outline: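 High-content imaging of CellEvent Caspase 3/7 Green signal follows a six-hour exposure, with eight concentrations per chemical. MCF-7 cells grown in DMEM plus 10% fetal bovine serum; activity fitted in both directions against DMSO.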

The nature of assay [8]: CCTE_Harrill_HTTr_CellCount_MCF7: CCTE's Cell Proliferation Assessment for the High-Throughput Transcriptomics (HTTr) Platform, Harrill Lab (AID 2284012; active = hit-call score of the fitted dose curve at least 0.9, where 1 is the maximum;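 note: cells exposed to compound for six hours; intended direction is loss of nuclei count meaning fewer cells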). A digest of the protocol:
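Cell count served as viability reporter: loss of Hoechst-stained nuclei, counted by high content imaging, marks decreased growth or survival. Exposure was 6 h in MCF-7 cells across eight concentrations, with DMSO as baseline.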

Assay [9] can be described thus: CCTE_Shafer_MEA_acute_burst_number: CCTE's Neural Acute Assay for Single-Electrode Bursts, Shafer Lab (AID 2284013). A digest of the protocol: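 Primary rat cortical neurons on 16-electrode MEA wells, DIV 13 or 15, exposed to compound (0.03-40 uM; ≥3 wells); 40-min recordings at 37 C before and after treatment. Burst count expressed as percent change from baseline, DMSO as negative control.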

A short description of assay [10]: CCTE_Shafer_MEA_acute_burst_duration_mean: CCTE's Neural Acute Assay for Mean Burst Duration, Shafer Lab (AID 2284014).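 Note: hits are decreases in mean burst duration relative to DMSO controls.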 A digest of the protocol: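 Mean burst duration was compared between a 40 min baseline and a 40 min recording in the presence of compound (0.03-40 uM, 37 C), giving percent change per well. Cultures were rat cortical neurons at DIV 13 or 15; wells needed ≥10 active electrodes.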

Assay [11] can be described thus: CCTE_Shafer_MEA_acute_per_burst_spike_number_mean: CCTE's Neural Acute Assay for Average Number of Spikes Per Burst, Shafer Lab (AID 2284015).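 Note: hits are decreases in mean spikes per burst versus baseline.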 In outline: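 Percent change in mean spikes per single-electrode burst is compared between a 40 min baseline and a 40 min recording with compound (0.03-40 uM). Cultures were rat cortical neurons on MEA plates at DIV 13 or 15, recorded at 37 C, with DMSO as the negative control.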

Assay [12] in a line: CCTE_Shafer_MEA_acute_interburst_interval_mean: CCTE's Neural Acute Assay for Mean Interburst Interval, Shafer Lab (AID 2284016).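 Note: percent change of mean interburst interval versus each well's own pre-dose baseline; curves fitted for decrease in interburst interval relative to DMSO.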 In outline:
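Percent change in mean single-electrode interburst interval was calculated per well from 40 min recordings before and after compound (0.03-40 uM). Recordings were made at 37 C on rat cortical cultures at DIV 13 or 15, with spikes detected at 8x rms threshold.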

A short description of assay [13]: CCTE_Shafer_MEA_acute_burst_percentage_mean: CCTE's Neural Acute Assay for Percentage of Spikes in a Burst, Shafer Lab (AID 2284017).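 For AC50: curve fitted for loss of signal so potency reflects decreased burst percentage.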 A digest of the protocol:
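Well-level mean burst percentage from a 40-min recording after compound (0.03-40 uM) expressed as percent change from a 40-min baseline at 37C. Cultures: primary rat cortical neurons on MEA, dosed on DIV 13 or 15; fitted downward relative to DMSO.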

A short description of assay [14]: CCTE_Shafer_MEA_acute_burst_percentage_std: CCTE's Neural Acute Assay for Standard Deviation of Burst Percentage, Shafer Lab (AID 2284018).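 Note: fitted in the negative direction so actives lower burst percentage SD.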 In outline:
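Value is percent change from baseline in the across-electrode SD of spikes-in-bursts percentage, wells with >/= 10 active electrodes. Acute 40-min exposure to 0.03-40 uM on DIV 13 or 15 rat cortical cultures, recorded at 37 C after 40-min baseline.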

Assay [15] can be described thus: CCTE_Shafer_MEA_acute_per_network_burst_spike_number_mean: CCTE's Neural Acute Assay for Average Number of Spikes in a Network Burst, Shafer Lab (AID 2284019).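 For AC50: curve fitted for loss of signal so actives reduce spikes per network burst.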 In outline: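 Percent change from baseline in mean spikes per network burst, spikes detected at 8x rms noise. Each compound at 0.03-40 uM in at least three wells of rat cortical cultures, recorded 40 min before and 40 min during exposure.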

Assay [16] in a line: CCTE_Shafer_MEA_acute_per_network_burst_spike_number_std: CCTE's Neural Acute Assay for Standard Deviation of Number of Spikes in a Network Burst, Shafer Lab (AID 2284020).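 Note: fitted for decrease in spike-number SD versus DMSO so actives lower it.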 A digest of the protocol:
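Endpoint: percent change from 40 min baseline in standard deviation of spikes per network burst, after 40 min compound exposure (0.03-40 uM, 37 C). Cortical rat neurons on MEA at DIV 13 or 15; spikes detected at 8x rms noise, 300-5000 Hz band-pass.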

Assay [17] is described as follows: CCTE_Shafer_MEA_acute_per_network_burst_electrodes_number_mean: CCTE's Neural Acute Assay for Mean Number of Electrodes in a Network Burst, Shafer Lab (AID 2284021).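 Note: curves fitted for decreases only so hits reduce electrodes per burst.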 A digest of the protocol: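 Percent change from baseline was computed as mean electrode count per network burst, comparing 40 min recordings before and during compound (0.03-40 uM) exposure. Cultures were rat cortical neurons at DIV 13 or 15, recorded on MEAs at 37 C with an adaptive 8x rms threshold.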

Assay [18] can be described thus: CCTE_Shafer_MEA_acute_network_burst_percentage: CCTE's Neural Acute Assay for Percentage of Network Bursts, Shafer Lab (AID 2284022).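 Note: curves fitted for loss so actives lower network burst percentage.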 A digest of the protocol: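 Network burst percentage (spikes in network bursts divided by total spikes) recorded at 37 C over 40 min baseline and 40 min after compound, 0.03-40 uM, in rat cortical cultures at DIV 13 or 15. Analysed as percent change from baseline versus DMSO.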

The target in assay [19] is Estrogen receptor (Homo sapiens) (UniProt P03372). The assay is described as follows: CCTE_Deisenroth_AIME_96WELL_LUC_Active: CCTE's 96-well Estrogen Receptor Transactivation Assay with AIME metabolic competence (ERTA luciferase; metabolism positive), Deisenroth Lab (AID 2284023; active = hit-call score of the fitted dose curve at least 0.9, where 1 is the maximum). In outline: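 Metabolism-positive mode: induced rat hepatic S9 in alginate microspheres conditions test solutions (0.002 - 200 uM, 10 points) for 2 hours. VM7Luc4E2 ER luciferase reporter cells then exposed 24 h; positive-direction fit against 17beta-estradiol, n=4 typical.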
Sequence of Estrogen receptor (Homo sapiens) (P03372 whole entry, looked up): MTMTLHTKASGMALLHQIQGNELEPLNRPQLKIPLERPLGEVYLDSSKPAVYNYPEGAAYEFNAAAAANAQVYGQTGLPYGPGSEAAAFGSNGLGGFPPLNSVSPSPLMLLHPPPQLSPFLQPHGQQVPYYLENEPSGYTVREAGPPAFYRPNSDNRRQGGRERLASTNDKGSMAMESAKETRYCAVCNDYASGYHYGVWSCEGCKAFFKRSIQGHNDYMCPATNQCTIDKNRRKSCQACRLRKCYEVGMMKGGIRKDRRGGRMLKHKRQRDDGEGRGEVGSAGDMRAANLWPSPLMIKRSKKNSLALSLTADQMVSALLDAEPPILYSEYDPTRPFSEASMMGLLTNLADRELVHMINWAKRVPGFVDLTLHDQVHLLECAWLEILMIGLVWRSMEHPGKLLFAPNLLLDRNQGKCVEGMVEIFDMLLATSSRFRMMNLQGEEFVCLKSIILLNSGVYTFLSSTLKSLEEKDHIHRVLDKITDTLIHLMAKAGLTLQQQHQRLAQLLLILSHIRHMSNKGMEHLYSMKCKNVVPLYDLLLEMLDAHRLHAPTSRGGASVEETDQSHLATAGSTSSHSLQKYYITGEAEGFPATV

Assay [20] concerns DIO1 (gene 1733). Briefly: CCTE_GLTED_hDIO1: CCTE's human Deiodinase 1 (DIO1) Inhibition Assay, Great Lakes Toxicology and Ecology Division (GLTED) Lab (AID 2283987; active = hit-call score of the fitted dose curve at least 0.9, where 1 is the maximum;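 note: isolated human DIO1 enzyme in a cell-free setup rather than cells; enzyme activity read as free iodide liberated from substrate via Sandell-Kolthoff colorimetry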). A digest of the protocol: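 Inhibition read as reduced iodide release: after 3 h of human DIO1 with chemical, free iodide is quantified colorimetrically (Sandell-Kolthoff cerium/arsenic reaction). Triplicate plates, DMSO baseline.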

Inconclusive results are not listed. Calls of active or inactive are those of the source. Rule for the calls, unless noted: active = hit-call score of the fitted dose curve at least 0.9, where 1 is the maximum; inactive = score below 0.9.

Sequence of Ratio of Nucleoli Translocation and Cytoplasm, AR (gene 367) (P10275 whole entry, looked up): as the sequence (P10275 whole entry, looked up) above

Regarding `CCCCCC[C@@H](O)C/C=C\CCCCCCCC(=O)OCC(O)CO` (stereo partly drawn), the molecule was called inactive in assay [1], in [2] and in [3].
As for `CN(C)Cc1cc(CN(C)C)c(O)c(CN(C)C)c1`, the call in assay [1], in assay [2] and in assay [3] was inactive.
The term AC50 denotes the concentration giving half of the maximal activity seen. For the molecule `CC1(C)CC(O)CC(C)(C)N1[O]`, the call in assay [4], in [5], in assay [6], in assay [7], in assay [8] and in [9] was inactive. The molecule was classed as inactive in assay [10], in [11], in [12], in assay [13], in [14] and in assay [15]. Also, the molecule was called inactive in assay [16] and in assay [17]. Further, in assay [18], the AC50 was 20.4 nM (active).
Take `CCCC(C)C(=O)OCC` (stereo not drawn): the call in assay [4], in assay [5], in assay [6], in assay [7], in assay [9] and in assay [10] was inactive. In addition, the molecule was classed as inactive in [11], in assay [12], in [13], in [14], in assay [15] and in [16]. In addition, the call in [17] and in [18] was inactive.
`Oc1ccc(/C=C/c2cc(O)cc(O)c2)cc1`: the outcome in assay [2] and in assay [7] was inactive. For the same molecule, the AC50 in [19] is 4940 nM (active).
Take `Nc1nc(N)nc(-c2ccccc2)n1`: the molecule was called inactive in assay [4], in assay [5], in assay [9], in [10], in [11] and in [12]. The result in assay [13], in assay [14], in assay [15], in assay [16], in assay [17] and in assay [18] was inactive.
On to `c1ccc2c(c1)[nH]c1ccccc12`, for which the result in [1], in assay [2], in assay [3], in [6] and in [7] was inactive.
On to `CCCCCCCCCCCCCCCCCCOS(=O)(=O)O`, for which, in [20], the AC50 was 90100 nM (active).
As to `Nc1cccc(N)n1`, the AC50 in assay [4] was 5.05 nM (active); in [5], 3.19 nM (active); in [9], 3 nM (active); in [11] it was 15.4 nM (active); in assay [13] it was 3 nM (active); in assay [14], 3 nM (active). Besides, the AC50 in assay [15] was 45.6 nM (active); in [16] it was 11.7 nM (active); in [18], 3.18 nM (active). The molecule was called inactive in assay [10], in assay [12] and in assay [17].
